# Most compounds without a hit are left out; they make up all but 3.4% or so of the library.
# AmpC inh detg – AmpC beta-lactamase inhibition with detergent present; P00811; AmpC hydrolysis of nitrocefin, absorbance 480 nm, 0.01% Triton; hit rate 0.041% among 370,000; Potency, µM (titrated, usually from 114 µM), without a hit: at the highest dose activity change, negative = inhibition, actives largely listed as inhibitors;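 further: 0% = no-compound wells and -100% = no-enzyme wells; nearly all actives have a fitted effect of over 25% in size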
# Target sequence (P00811 whole entry, looked up): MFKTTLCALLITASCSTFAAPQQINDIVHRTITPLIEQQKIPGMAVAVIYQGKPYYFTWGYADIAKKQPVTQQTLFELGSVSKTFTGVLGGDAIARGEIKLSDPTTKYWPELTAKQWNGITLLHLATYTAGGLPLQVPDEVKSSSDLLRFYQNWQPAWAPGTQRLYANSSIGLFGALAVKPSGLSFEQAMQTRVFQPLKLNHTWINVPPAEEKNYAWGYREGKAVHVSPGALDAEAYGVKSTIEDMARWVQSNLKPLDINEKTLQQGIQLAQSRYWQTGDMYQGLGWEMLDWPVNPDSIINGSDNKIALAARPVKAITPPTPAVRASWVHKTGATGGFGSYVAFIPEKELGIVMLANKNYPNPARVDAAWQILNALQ
#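 AmpC (5.3 nM in the dispensed reagent) in 20 mM phosphate pH 7.0 with 0.01% (detergent screen) or 0.0001% Triton X-100 was preincubated with compounds for 15 min at room temperature. Nitrocefin was then added from an 800 uM solution, and hydrolysis was followed at 480 nm.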
# FBPA Giardia inh – Giardia lamblia aldolase inhibition; Potency, µM (top dose mostly 59.6 µM), for the others: top-dose activity, negative = inhibition, usual class: inhibitors; AID 2451; hit rate 0.71% among 290,000; A8B2U2; purified Giardia FBPA; further: nearly all actives have a fitted effect of over 55% in size
# Target sequence (A8B2U2 whole entry, looked up): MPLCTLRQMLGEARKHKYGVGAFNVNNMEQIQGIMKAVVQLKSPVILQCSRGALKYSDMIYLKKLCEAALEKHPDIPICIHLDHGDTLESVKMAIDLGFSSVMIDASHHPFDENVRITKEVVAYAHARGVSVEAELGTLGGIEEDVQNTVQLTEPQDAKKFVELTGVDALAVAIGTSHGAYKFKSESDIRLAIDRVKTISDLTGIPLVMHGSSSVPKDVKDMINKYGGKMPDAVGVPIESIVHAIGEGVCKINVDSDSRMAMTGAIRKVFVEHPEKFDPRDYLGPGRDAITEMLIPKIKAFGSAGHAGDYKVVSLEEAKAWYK
#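 40 nM FBPA preincubated 10 min at RT with compound (up to 57.5 uM final), then substrate plus GAPDH/TPI/NAD/arsenate coupling and diaphorase/resazurin added. Fluorescence read after 20 min at RT, 525/598 nm.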
# Sm TGR inh – blocks Schistosoma mansoni thioredoxin glutathione reductase. Q962Y6. purified TGR, DTNB reduction, TNB absorbance 405 nm. Potency, µM (highest dose often 114 µM), for inactives: at the highest dose activity change, negative = inhibition, usual class: inhibitors. hit rate 3% among 360,000; further: nearly all actives have a fitted effect of over 60% in size
#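 First, TGR (20 nM dispensed) and NADPH were mixed with compound. Second, a 15 min room-temperature incubation followed. Third, further NADPH and then DTNB were added to start the reaction. Finally, TNB absorbance was monitored kinetically.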
# AmpC no deterg – inhibitors of E. coli AmpC beta-lactamase without detergent. P00811. AmpC nitrocefin hydrolysis, absorbance 480 nm, 0.0001% Triton. Potency, µM (highest dose often 57.1 µM), for inactives: at the highest dose activity change, negative = inhibition, hits mostly inhibitors. hit rate 0.52% among 330,000. AID 485341;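 further: plate controls were no compound for no effect and no enzyme for full effect; nearly all actives have a fitted effect of over 20% in size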
#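 20 mM phosphate pH 7.0 + 0.01% (detergent screen) or 0.0001% Triton X-100; 5.3 nM AmpC reagent; cpd preinc 15 min RT; nitrocefin (800 uM stock) to start; A480 q20 s × 4 min; Activity was normalised to no-enzyme and no-compound control wells.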
# RE007 growth inh – less growth of the S. pombe RE007 Vpr strain; Potency, µM (doses to about 92.2 µM), for inactives: at the top dose activity change, negative = less growth, most hits filed as inhibitors; hit rate 0.21% among 360,000; AID 651644; S. pombe RE007 Vpr strain, BacTiter-Glo ATP luminescence, 24 h; active means well fitted falling curve with a large enough effect; inconclusive means small, poorly fitted or top-dose-only effect; inactive means no such curve, though single readings can be large or run the other way; further: nearly all actives have a fitted effect of over 50% in size
#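 Fission yeast strain RE007, carrying one chromosomally integrated HIV-1 vpr copy, was seeded at OD 0.01 in PMG+AL medium with 23 nL pinned compound. After 24 h at 30 °C and 99% humidity, viability was read by BacTiter-Glo luminescence.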
# Active calls of the source: *; ? = inconclusive; . = not tested or not shown; [ ] = remark or other dose. Unless noted, the call rests on the fitted dose curve; in most records, active means well fitted curve in the direction sought with a large enough effect; inconclusive means small, poorly fitted or top-dose-only effect, or another doubt; inactive means no such curve, though single readings can be large; an effect the other way counts as inactive or inconclusive. Unless noted, on the % scale 0 is the no-effect control and ±100 the full control effect; potency means the concentration at half of the fitted maximal effect.
SMILES,AmpC inh detg,FBPA Giardia inh,Sm TGR inh,AmpC no deterg,RE007 growth inh
O=C1CC(c2ccc3c(c2)OCCO3)Oc2ccc([N+](=O)[O-])cc21 (centres undefined),-1%,2%,89µM*,-23%,-7%
N#CC(=C=[N-])c1nc2ccccc2nc1-[n+]1cccc(NC(=O)c2ccccc2)c1,7%,-30%,40µM*,-4%,-5%
O=C(CSc1nnc(-c2ccccn2)n1Cc1ccco1)c1ccccc1,?,-11%,?,14%,-16%
Cc1ccc(C(=O)OCC(=O)c2c[nH]c3ccccc23)cc1NC(=O)c1ccco1,-10%,-4%,2%,1%[2.29 µM],1%
CCOc1ccc(/C(O)=C2/C(=O)C(=O)N(CCN(CC)CC)C2c2cccs2)cc1 (centres undefined),?,3%,22µM*,18%,-13%
CCN1CCN(C(=O)/C=C/c2cccc(Cl)c2)CC1,-12%,4%,6%,-5%,3%
O=C(NC(=S)Nc1ccccc1O)c1ccc(-c2ccc(Cl)cc2)o1,-11%,-2%,-33%,-25%,25%
O=S(=O)(c1cccc(S(=O)(=O)N2CCOCC2)c1)N1CCCCC1,?,7%,5%,6%,33%
COc1ccc(C(=O)Nc2oc(-c3ccccc3)c(-c3ccccc3)c2C#N)cc1,-6%,0%,14%,8.9µM*,2%
COC(=O)c1ccc(OC(=O)c2ccncc2)cc1O,-17%,-3%,45µM*,-6%,6%
Cc1ccc(CNC(=S)Nc2cc(C(=O)O)ccc2C)cc1,-1%,-16%,-14%,86%,-9%
CC(=O)OCC(=O)c1ccc2ccn(C(C)=O)c2c1,?,-6%,5%,-3%,-3%
CCOC(=O)c1c(N)sc2c(O)c(Br)ccc12,4%,-17%,?,-35%,20%
COc1ccc(C2/C=C\CN(S(=O)(=O)/C=C/c3ccccc3)[C@H](Cc3ccccc3)C(=O)N2Cc2ccc(F)cc2)cc1 (some centres undefined),2%,6%,22µM*,-22%,3%
CN(C(=S)Nc1ccccc1)c1ccccc1,?,6%,-31%,0%,10%
CCCc1nnc(NC(=O)c2nc(S(=O)(=O)Cc3ccc(C)cc3)ncc2Cl)s1,20%,.,25µM*,20%,-12%
O=c1/c(=C\c2cc([N+](=O)[O-])cc([N+](=O)[O-])c2O)sc2nc3ccccc3n12,?,16µM*,-2%,-46%,1%
O=S(=O)(c1ccc2nc(-c3ccco3)c(-c3ccco3)nc2c1)N1CCOCC1,-19%,2.5µM*,1.6µM*,65%,0%
COc1cccc(NC(=O)CSc2nnc(-c3ccco3)c(-c3ccco3)n2)c1,-9%,?,2.8µM*,-55%,7%
Nc1cccc(Nc2ccccc2)c1,3%,-9%,40µM*,-23%,-4%
CC(=O)c1c(C)[nH]c(C(=O)CSc2nnc(-c3ccco3)n2Cc2ccccc2)c1C,?,-16%,40µM*,88%,10%
COc1ccc(NS(=O)(=O)c2ccc3c(c2)oc(=O)n3C)c(OC)c1,-13%,4%,-5%,-5%,0%
O=C(O)c1cc(Nc2cc(Cl)c3nonc3c2[N+](=O)[O-])ccc1O,-9%,19%,0.1µM*,-21%,-19%
O=C(NCc1ccco1)c1c(F)c(F)c(F)c(C(=O)NCc2ccco2)c1F,-5%,0%,45µM*,-22%,-3%
CN(C)C(CNc1nnnn1-c1ccccc1)c1ccco1 (centres undefined),2%,-7%,45µM*,0%,-10%[3.69 µM]
SMILES,AmpC inh detg,FBPA Giardia inh,Sm TGR inh,AmpC no deterg,RE007 growth inh
CC(=O)c1ccccc1NC(=O)CCNC(=O)c1ccco1,-9%,3%,-25%,-9%,25%
CCCC(O)(CCN1CCOCC1)c1ccc(Cl)cc1 (centres undefined),?,-9%,20µM*,25%,11%
CCOc1ccc(NC(=O)c2c(NCc3sccc3C)sc3c2CCCCC3)cc1,2%,.,7.9µM*,.,.
Nc1nc(SCC(=O)c2cc3ccccc3o2)n[nH]1,4%,?,0%,-37%,6%
CNC(=O)CSc1nnc(-c2ccccn2)n1Cc1ccco1,-3%,1%,1%,1%,0%
CCN1CCOC(CC(=O)Nc2ccc([N+](=O)[O-])cc2)C1=O (centres undefined),8%,-1%,20µM*,-16%,45µM*
CCOC(=O)Nc1ccc(NCc2ccc(F)cc2)nc1N,?,-29%,3.2µM*,9%,-12%
Cc1ccc(C(=O)N2c3ccccc3CC2C)o1 (centres undefined),-4%,2%,-22%,-12%,?
Cc1ccc(N2C(=O)[C@@H]3[C@H](C2=O)C2CCCN2[C@@H]3C(=O)c2ccccc2)cc1 (some centres undefined),-3%,?,32µM*,6%,-22%
CS(=O)(=O)N(CC(=O)Nc1ccc2c(c1)OCO2)Cc1ccccc1,-4%,5%,-7%,?,-3%
Cc1cc(C(=O)N/N=C/c2cc(Br)c(Br)o2)n[nH]1,-3%,-19%,10µM*,-19%,-10%
N=C(N)SCc1ncccc1O,-3%,?,11µM*,-8%,17%
Cc1ccc(NC(=O)Cn2ncc(Cl)c(Cl)c2=O)cc1S(=O)(=O)N1CCCCC1,-2%,.,8.9µM*,4µM*,-3%
O=C(Nc1cc(Cl)ccc1Cl)C1CCCO1 (centres undefined),?,1%,-10%,-1%,?
O=C(/C=C\c1ccco1)Nc1ccc(N2CCN(C(=O)c3ccccc3)CC2)cc1,-7%,6%,-18%,-13%,.
Cc1cc(-c2ccccc2)n(-c2cc(N/N=C/c3ccccc3O)ncn2)n1,-21%,0%,2%,?,-9%
COc1ccc2[nH]c(-c3ccc(F)cc3F)cc(=O)c2c1,.,-7%[89.2 µM],.,.,.
OC(Cn1c2ccccc2c2ccccc21)C[n+]1cccc2ccccc21 (centres undefined),?,1%,-25%,36%,-3%
CC(C)(C)c1ccc(OCCCN2CCCC2)cc1,?,-19%,7%,15%,7%
CCc1ccc(C(=O)/C=C/NCc2ccc(F)cc2)cc1,?,5%,-2%,-47%,.
